Compounds without any hit were thinned out: in the full panel of roughly 83,000, 20% have a hit.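 Interpretation: 100, growth as untreated; towards 0, rising growth inhibition; 0, no net growth; 0 to -100, cell death. Compounds scoring below 10 were considered active.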 Unmarked numbers belong to inactive results. Calls of active or inactive are those of the source.

Some test systems named below: RPMI-8226 leukemia; OVCAR-5 ovarian; OVCAR-4 ovarian; SK-OV-3 ovarian; IGROV1 ovarian; OVCAR-3 ovarian; HS 578T breast; NCI/ADR-RES ovarian; T-47D breast; BT-549 breast; MDA-MB-435 melanoma; SW-620 colon; MCF7 breast; HCC-2998 colon; KM12 colon; HCT-116 colon; OVCAR-8 ovarian.
Test in all cases: NCI-60 one-dose screen, 48 h (100 = growth as untreated, 0 = no growth, -100 = all killed)
What all share (settings): 10 µM unless noted

As to `CCN1CCN(c2ccc(NC(=O)Nc3nc4ccc(-c5ccccc5OC)cc4s3)cc2)CC1`, the growth was -33% (active) in the assay on RPMI-8226 leukemia; -11.5% (active) in the assay with OVCAR-5 ovarian; -76.1% (active) in the assay with OVCAR-4 ovarian; -12.5% (active) in the assay with SK-OV-3 ovarian; -71.3% (active) in the assay with IGROV1 ovarian; -90.5% (active) in the assay on OVCAR-3 ovarian. In addition, the growth was -23.2% (active) in the assay with HS 578T breast; -67.3% (active) with NCI/ADR-RES ovarian; -45.4% (active) in the assay with T-47D breast; 31.6% with BT-549 breast; -85.5% (active) in the assay with MDA-MB-435 melanoma; -70% (active) with SW-620 colon. In addition, the growth with MCF7 breast was -70.8% (active); with HCC-2998 colon it was -88.1% (active); with KM12 colon, -83.5% (active).
In the case of `COc1ccc(Nc2cc(NC(=O)CNc3cc(OC)c(Cl)c(OC)c3Cl)ncn2)cc1`, the growth in the assay with RPMI-8226 leukemia is 62.5%; with OVCAR-5 ovarian it was 88.1%; in the assay on OVCAR-4 ovarian, 80.1%; with SK-OV-3 ovarian, 79.8%; with IGROV1 ovarian, 74.2%; with OVCAR-3 ovarian, 81.6%. For the same molecule, the growth in the assay with HS 578T breast was 83.4%; in the assay on T-47D breast it was 47.1%; in the assay with BT-549 breast, 83.2%; in the assay with MDA-MB-435 melanoma it was 74%; in the assay on SW-620 colon, 96.3%; in the assay on MCF7 breast, 71.7%. Also, the growth in the assay with HCT-116 colon is 69.9%; with HCC-2998 colon, 95.5%; in the assay on KM12 colon it was 81.5%.
Take `O=C(CN1N=C(c2ccc(F)cc2)CCC1=O)Nc1nccs1`: the growth with RPMI-8226 leukemia is 103%; in the assay with OVCAR-5 ovarian it was 107%; in the assay with OVCAR-4 ovarian, 97.6%; in the assay with SK-OV-3 ovarian, 97.7%; in the assay with IGROV1 ovarian, 100%; in the assay with OVCAR-3 ovarian, 113%. The growth with HS 578T breast was 100%; with NCI/ADR-RES ovarian, 109%; in the assay with T-47D breast it was 83.7%; in the assay with BT-549 breast, 101%; in the assay on MDA-MB-435 melanoma, 102%; in the assay with SW-620 colon, 91.6%. Further, the growth with MCF7 breast is 93.8%; with HCT-116 colon it was 104%; in the assay on HCC-2998 colon, 97.6%; in the assay with KM12 colon it was 107%.
For `COc1ccc(C(=O)c2cc(OC)c(OC)c(OC)c2)cc1OC(=O)CCl`, the growth in the assay with RPMI-8226 leukemia is 29.7%; in the assay on OVCAR-5 ovarian, 73.7%; in the assay on OVCAR-4 ovarian it was 54.5%; in the assay on SK-OV-3 ovarian, 17.7%; with IGROV1 ovarian it was 25.7%; in the assay with OVCAR-3 ovarian it was 0.464% (active). For the same molecule, the growth with HS 578T breast was 48.9%; with NCI/ADR-RES ovarian it was 10.2%; in the assay with T-47D breast, 74.7%; with BT-549 breast, 16.2%; in the assay with MDA-MB-435 melanoma it was -13.2% (active); in the assay with SW-620 colon, 29.9%. In addition, the growth with MCF7 breast was 15.9%; in the assay with HCT-116 colon it was 10.7%; with HCC-2998 colon, 26.3%; in the assay on KM12 colon it was 7.22% (active).
Consider `O=C(Nc1ccccc1)NS(=O)(=O)c1c[nH]c(=S)[nH]c1=O`, for which the growth in the assay on RPMI-8226 leukemia was 103%; in the assay with OVCAR-5 ovarian it was 113%; with OVCAR-4 ovarian, 105%; in the assay on SK-OV-3 ovarian, 69.9%; in the assay with IGROV1 ovarian it was 106%; with OVCAR-3 ovarian, 110%. Moreover, the growth in the assay with HS 578T breast is 108%; in the assay on NCI/ADR-RES ovarian, 104%; with T-47D breast it was 75.1%; in the assay with BT-549 breast it was 92.1%; in the assay on MDA-MB-435 melanoma, 108%; in the assay with SW-620 colon, 105%. Moreover, the growth in the assay on MCF7 breast was 100%; in the assay with HCT-116 colon, 93.8%; in the assay with HCC-2998 colon, 114%; in the assay with KM12 colon it was 105%.
In the case of `Nc1ccccc1NC(=O)c1ccc(CSc2nc(N3CCOCC3)c3cccn3n2)cc1`, the growth was -4.81% (active) with RPMI-8226 leukemia; 29.5% in the assay with OVCAR-5 ovarian; 42% in the assay with OVCAR-4 ovarian; 6.2% (active) in the assay on SK-OV-3 ovarian; 21.5% in the assay with IGROV1 ovarian; 1.87% (active) in the assay on OVCAR-3 ovarian. Moreover, the growth was 23.1% with HS 578T breast; 3.65% (active) in the assay on NCI/ADR-RES ovarian; -1.13% (active) with T-47D breast; 15.3% in the assay on BT-549 breast; -21.2% (active) in the assay with MDA-MB-435 melanoma; 9.25% (active) in the assay with SW-620 colon. For the same molecule, the growth is 10.3% in the assay with MCF7 breast, 6.78% (active) with HCT-116 colon, 17.6% in the assay on HCC-2998 colon and 16.6% in the assay on KM12 colon.
As for `COc1cc(/C=C/C(=O)c2cccs2)ccc1OCc1ccc(Cl)nc1`, the growth is 17.5% in the assay with RPMI-8226 leukemia; 88.9% in the assay with OVCAR-5 ovarian; 101% in the assay with OVCAR-4 ovarian; 105% with SK-OV-3 ovarian; 76.8% with IGROV1 ovarian; 67.9% in the assay on OVCAR-3 ovarian. The growth in the assay with HS 578T breast is 104%; in the assay on NCI/ADR-RES ovarian, 69.6%; with T-47D breast it was 77.1%; in the assay with BT-549 breast it was 91.4%; in the assay on MDA-MB-435 melanoma it was 76.7%; in the assay on SW-620 colon it was 58.2%. Also, the growth in the assay on MCF7 breast is 9.24% (active); with HCT-116 colon, 75.1%; with HCC-2998 colon it was 99.8%; in the assay with KM12 colon, 28.5%.
`COc1cc(C2=N/C(=C\c3cc4ccccc4nc3Oc3ccccc3)C(=O)N2C(=N)N)cc(OC)c1OC`: the growth with RPMI-8226 leukemia is 86.1%; in the assay on OVCAR-5 ovarian, 80.7%; with OVCAR-4 ovarian it was 24.3%; in the assay with SK-OV-3 ovarian, 44.2%; in the assay on IGROV1 ovarian, 82.1%; in the assay on OVCAR-3 ovarian, 76.7%. The growth in the assay on HS 578T breast is 33.7%; in the assay on NCI/ADR-RES ovarian it was 52.6%; with T-47D breast it was 49%; with BT-549 breast, 32.7%; in the assay on MDA-MB-435 melanoma, 95.2%; with SW-620 colon, 87.8%. For the same molecule, the growth was 75.5% in the assay with MCF7 breast, 52.8% in the assay on HCT-116 colon, 75.2% in the assay with HCC-2998 colon and 79.6% with KM12 colon.
For the molecule `CCCCc1n(Cc2ccc3ccccc3c2)c2ccccc2[n+]1Cc1ccc2ccccc2c1`, the growth with OVCAR-8 ovarian is -76.7% (active); in the assay with OVCAR-5 ovarian it was -94.1% (active); in the assay on OVCAR-4 ovarian, -90.7% (active); in the assay on SK-OV-3 ovarian, -65.5% (active); with IGROV1 ovarian, -80.1% (active); in the assay on OVCAR-3 ovarian, -87.8% (active). The growth is -61.5% (active) with HS 578T breast; 63.2% with NCI/ADR-RES ovarian; -62.1% (active) with T-47D breast; -74% (active) with BT-549 breast; -93.6% (active) in the assay with MDA-MB-435 melanoma; -79.8% (active) with SW-620 colon. The growth with MCF7 breast is -85.6% (active); with HCT-116 colon, -83.2% (active); in the assay with HCC-2998 colon it was -80.6% (active); in the assay on KM12 colon it was -82.9% (active).

(Values after PubChem BioAssay (NCI).)
